# Measured values published in paper PMC11062922 (Nature Chemical Biology, 2023).
# Like-named read-outs stand apart in the source and are kept apart here.
# Assays:
# Parameters in all cases: species or system human, MV4-11 + K-562 + COLO205 + SK-N-BE2 + OVCAR-8
# IRAK4 = settings: read-out: apparent Kd, compound concentrations: 100 nM and 1000 nM (sheet 'Samples'), n = 1
# MAPK7 = settings: read-out: apparent Kd, compound concentrations: 100 nM and 1000 nM (sheet 'Samples'), n = 1
# MARK2 = settings: read-out: apparent Kd, compound concentrations: 100 nM and 1000 nM (sheet 'Samples'), n = 1
# MARK3 = settings: read-out: apparent Kd, compound concentrations: 100 nM and 1000 nM (sheet 'Samples'), n = 1
# MAP3K6 = settings: read-out: apparent Kd, compound concentrations: 100 nM and 1000 nM (sheet 'Samples'), n = 1
# MDN1 = settings: read-out: apparent Kd, n = 1
# DYNC1LI1 = settings: read-out: apparent Kd, compound concentrations: 100 nM and 1000 nM (sheet 'Samples'), n = 1
# FGFR1 = settings: read-out: apparent Kd, n = 1
# PAK6 = settings: read-out: apparent Kd, n = 1
# EIF2AK1 = settings: read-out: apparent Kd, n = 1
# MAP3K4 = settings: read-out: apparent Kd, n = 1
# MAP4K3 = settings: read-out: apparent Kd, n = 1
# AKT3 = settings: read-out: apparent Kd, n = 1
# ACLY = settings: read-out: apparent Kd, compound concentrations: 100 nM and 1000 nM (sheet 'Samples'), n = 1
# PLK1 = settings: read-out: apparent Kd, n = 1
# PRKD1 = settings: read-out: apparent Kd, n = 1
# ADK = settings: read-out: apparent Kd, n = 1
# CDK9 = settings: read-out: apparent Kd; compound concentrations:100 nM and 1000 nM (sheet 'Samples'); n = 1
# CAMK2B = settings: read-out: apparent Kd, n = 1
# TTK = settings: read-out: apparent Kd, compound concentrations: 100 nM and 1000 nM (sheet 'Samples'), n = 1
# [1] = compound concentrations:100 nM and 1000 nM (sheet 'Samples')
compound,measurement,setting,value
Cl.O=C1N=C(NCc2ccccn2)S/C1=C\c1ccc2ncccc2c1 [RO4874953-001],potency estimated from few doses,IRAK4; CATDS: 7.1454413714057002E-2,1.93 µM
CN1C(=O)c2ccccc2N(C)c2nc(Nc3cnn(C4CCNCC4)c3)ncc21 [XMD-17-51],potency estimated from few doses,MAPK7; CATDS: 3.6148838376291702E-2,0.101 µM
same,potency estimated from few doses,MARK2; CATDS: 1.3481113896194E-2,2.05 µM
same,potency estimated from few doses,MARK3; CATDS: 1.4488422936038499E-2,1.43 µM
CNC1=NC(=O)/C(=C/c2ccc3ncccc3c2)S1 [RO4595949-000],potency estimated from few doses,MAP3K6; CATDS: 5.3158736559022798E-2,1.51 µM
CCn1cc(-c2ccnc3[nH]c(-c4cccc(CN(C)C)c4)cc23)c(-c2ccc(NC(=O)N(C)C)cc2)n1 [GSK1070916],potency estimated from few doses,MDN1; [1],2 µM
COc1cc(Nc2nccc(N3CCC(NC(=O)C4COc5ccccc5O4)C3)n2)cc(OC)c1OC (centres unmarked) [GSK1379761A],potency estimated from few doses,DYNC1LI1; CATDS: 0.20239822738500499,2.02 µM
COc1ccc(Nc2nccc(N3CCC(NC(=O)Nc4ccc5c(c4)OCO5)C3)n2)cc1 (centres unmarked) [GSK1379745A],potency estimated from few doses,"MDN1; compound concentrations: 100 nM and 1000 nM (sheet 'Samples'), CATDS: 4.1972847016179399E-2",1.36 µM
O=C1N=C(NCc2cccs2)SC1Cc1ccc2ncccc2c1 (centres unmarked) [RO4629078-000],potency estimated from few doses,"FGFR1; compound concentrations: 100 nM and 1000 nM (sheet 'Samples'), CATDS: 7.8188916788292304E-3",1.4 µM
same,potency estimated from few doses,MARK2; CATDS: 7.7790140637755802E-3,1.43 µM
same,potency estimated from few doses,MARK3; CATDS: 8.2190831573709308E-3,1.18 µM
same,potency estimated from few doses,"PAK6; compound concentrations: 100 nM and 1000 nM (sheet 'Samples'), CATDS: 5.6767334452466102E-2",0.0434 µM
CCN(CC)CCOc1ccc(Nc2ncc3cc(-c4c(Cl)cccc4Cl)c(=O)n(C)c3n2)cc1 [SB-601273],potency estimated from few doses,EIF2AK1; [1],0.802 µM
same,potency estimated from few doses,FGFR1; [1],0.388 µM
same,potency estimated from few doses,MAP3K4; [1],0.64 µM
CC(C)c1nc(-c2cccc(NS(=O)(=O)c3ccccc3)c2)c(-c2ccnc(Nc3ccc4c(c3)CN(C)CC4)n2)s1 [GSK1649598A],potency estimated from few doses,"EIF2AK1; compound concentrations: 100 nM and 1000 nM (sheet 'Samples'), CATDS: 1.2049138134939999E-2",2.29 µM
same,potency estimated from few doses,"MAP4K3; compound concentrations: 100 nM and 1000 nM (sheet 'Samples'), CATDS: 1.29423166532144E-2",1.57 µM
Cl.Cl.Cl.c1ccc(Oc2ccc(Nc3ccnc4cc(-c5ccc(CN6CCNCC6)o5)ccc34)cc2)nc1.c1ccc(Oc2ccc(Nc3ccnc4cc(-c5ccc(CN6CCNCC6)o5)ccc34)cc2)nc1 [GW567142A],potency estimated from few doses,"AKT3; compound concentrations: 100 nM and 1000 nM (sheet 'Samples'), CATDS: 1.96345458497789E-2",1.22 µM
same,potency estimated from few doses,MAPK7; CATDS: 1.6423654132294602E-2,2.37 µM
O=S(=O)(CCOCc1ccc(-c2ccc3ncnc(Nc4ccc(OCc5cccc(F)c5)c(Cl)c4)c3c2)o1)c1ccccc1 [GW615311X],potency estimated from few doses,MAP3K6; CATDS: 2.8394321566467099E-2,1.31 µM
COc1cc2ncn(-c3cc(OCCCc4ccccc4)c(C(N)=O)s3)c2cc1OC [GSK205189A],potency estimated from few doses,PAK6; [1],1.96 µM
CC(=O)N1CCN(c2ccc(Nc3nccc(-c4sc(C(C)C)nc4-c4cccc(NS(=O)(=O)c5cccc(Cl)c5)c4)n3)cn2)CC1 [GSK1660437A],potency estimated from few doses,ACLY; CATDS: 3.7699367281675798E-2,1.77 µM
Cn1cc(-c2cnc(N)c3c(-c4ccc5c(c4)CCN5C(=O)Cc4ccccc4)csc23)cn1 [GSK2593074A],potency estimated from few doses,MAP4K3; [1],1.57 µM
COc1cc2ncn(-c3cc(OCc4ccncc4)c(C(N)=O)s3)c2cc1OC [GSK336313A],potency estimated from few doses,PLK1; [1],0.686 µM
Cl.Cn1c(=O)c(Cc2ccc(F)cc2F)cc2cnc(NC3CCOCC3)nc21 [RO3308757-001],potency estimated from few doses,PAK6; [1],1.65 µM
N#Cc1cnc2cc(-c3cnc(CNCCN4CCOCC4)s3)ccc2c1Nc1ccc(Oc2ccccc2)cc1 [GW664114X],potency estimated from few doses,"MAP3K4; compound concentrations: 100 nM and 1000 nM (sheet 'Samples'), CATDS: 5.1499823560292202E-2",0.914 µM
CC(C)c1nc(-c2ccc(F)c(NS(=O)(=O)c3c(F)cccc3F)c2)c(-c2ccnc(Nc3ccc(N4CCOCC4)nc3)n2)s1 [GSK1804250A],potency estimated from few doses,PRKD1; [1],1.14 µM
COc1cc2ncn(-c3cc(OCc4cccs4)c(C(N)=O)s3)c2cc1OC [GSK312948A],potency estimated from few doses,ADK; [1],0.863 µM
N#Cc1cccc(Nc2nccc(-c3cnn4ncccc34)n2)c1 [GW778894X],potency estimated from few doses,CDK9,0.00372 µM
Cn1cc(-c2ccc3c(c2)CCN3C(=O)Cc2cccc(Cl)c2)c2c(N)ncnc21 [GSK2606590A],potency estimated from few doses,"EIF2AK1; compound concentrations: 100 nM and 1000 nM (sheet 'Samples'), CATDS: 0.41818384912394302",0.679 µM
Nc1ncc(-c2cn[nH]c2)c2scc(-c3ccc4c(c3)CCN4C(=O)Cc3ccccc3)c12 [GSK2593067A],potency estimated from few doses,"MAP4K3; compound concentrations: 100 nM and 1000 nM (sheet 'Samples'), CATDS: 5.6013670337788E-2",2.21 µM
CNC(=O)c1ccccc1Nc1nc(Nc2cccc(CS(C)(=O)=O)c2)ncc1C.O=CO [GSK1520489A],potency estimated from few doses,"FGFR1; compound concentrations: 100 nM and 1000 nM (sheet 'Samples'), CATDS: 1.6795329465602301E-2",0.213 µM
same,potency estimated from few doses,IRAK4; CATDS: 9.4049632429945695E-3,1.87 µM
CC(=O)c1c(-c2ccncc2)[nH]c(-c2ccncc2)c1C [GW493036X],potency estimated from few doses,ADK; [1],1.76 µM
same,potency estimated from few doses,CDK9,0.154 µM
CN1CCN(Cc2ccc(NC(=O)Nc3ccc(N(C)c4ccnc(Nc5ccc(CS(C)(=O)=O)cc5)n4)cc3)cc2)CC1.Cl [GW827654A],potency estimated from few doses,"MAP3K4; compound concentrations: 100 nM and 1000 nM (sheet 'Samples'), CATDS: 3.4818891633212903E-2",1.77 µM
Cl.Oc1ccc2ncnc(Nc3ccc(OCc4ccccc4)cc3)c2c1 [GI262866A],potency estimated from few doses,CAMK2B; [1],0.391 µM
COc1cc2ncn(-c3cc(OCc4sccc4Cl)c(C(N)=O)s3)c2cc1OC [GSK448459A],potency estimated from few doses,PLK1; [1],0.0812 µM
Cn1cc(C2=C(c3cccc([N+](=O)[O-])c3)C(=O)NC2=O)c2ccccc21 [RO0317474-000],potency estimated from few doses,"CAMK2B; compound concentrations: 100 nM and 1000 nM (sheet 'Samples'), CATDS: 0.20512519327704001",0.717 µM
COc1cc(N2CCN(C(C)C)CC2)ccc1Nc1nc(Nc2cccc(F)c2C(=O)O)c2cc[nH]c2n1 [GSK1819799A],potency estimated from few doses,ACLY; CATDS: 4.2702759645578299E-2,2 µM
same,potency estimated from few doses,TTK; CATDS: 6.5910432506735395E-2,0.662 µM
Fc1cccc(COc2ccc(Nc3ncncc3C#Cc3ccccc3)cc2Cl)c1 [GW651576X],potency estimated from few doses,DYNC1LI1; CATDS: 4.5527640720115801E-2,2.22 µM
same,potency estimated from few doses,TTK; CATDS: 4.4346947520248398E-2,2.37 µM
COc1cc(F)c(F)c(F)c1C(=O)c1cnc(NC2CCN(S(C)(=O)=O)CC2)nc1N [RO4600703-000],potency estimated from few doses,CDK9,0.349 µM
COc1ccc(Nc2nccc(N3CCC(NC(=O)Nc4cccc(OC)c4)C3)n2)cc1 (centres unmarked) [GSK1379742A],potency estimated from few doses,"ADK; compound concentrations: 100 nM and 1000 nM (sheet 'Samples'), CATDS: 0.15674492121070999",1.07 µM
Nc1c(C(=O)c2ccccc2)cnn1-c1ccc(F)cc1 [RO1151246-000],potency estimated from few doses,AKT3; [1],1.42 µM
COc1ccc(C2=C(c3cn(C)c4ccccc34)C(=O)NC2=O)cc1OC [RO3206363-000],potency estimated from few doses,"PRKD1; compound concentrations: 100 nM and 1000 nM (sheet 'Samples'), CATDS: 5.5883212244700199E-2",0.347 µM
Fc1ccc(-c2ncn(C3CCNCC3)c2-c2ccnc(Oc3ccc4c(c3)OCO4)n2)cc1 [SB-250715],potency estimated from few doses,AKT3; [1],2.29 µM
O=C1NC(=O)C(c2cccc(Cl)c2)=C1Nc1ccc(O)c(Cl)c1 [SB-409514],potency estimated from few doses,ACLY; CATDS: 0.38429140901440101,1 µM
COc1cccc(C2=C(c3cn(C)c4c(C)cccc34)C(=O)NC2=O)c1 [RO3301012-000],potency estimated from few doses,"CAMK2B; compound concentrations: 100 nM and 1000 nM (sheet 'Samples'), CATDS: 0.15582522082394101",0.642 µM
COc1ccc(-c2nn3ncccc3c2-c2ccnc(Nc3ccc4c(c3)OCCO4)n2)cc1 [GW827106X],potency estimated from few doses,TTK; CATDS: 4.8165403785390797E-2,1.63 µM
Cc1ccc(NC(=O)Nc2ccccc2)cc1-c1ccc(C(=O)Nc2ccncc2)cc1 [GSK1398471A],potency estimated from few doses,"PRKD1; compound concentrations: 100 nM and 1000 nM (sheet 'Samples'), CATDS: 0.105821439316495",1.68 µM
NC(=O)c1sc(-n2cnc3ccc(C(F)(F)F)cc32)cc1OCc1ccccc1Br [GW853606X],potency estimated from few doses,"PLK1; compound concentrations: 100 nM and 1000 nM (sheet 'Samples'), CATDS: 0.32728933930944998",1.02 µM
